Test results as given in the supplement of paper PMC7411054.

Assays:
Assay in all cases: phenotypically active (imaging signature differs from DMSO and reproducible) at any of 0.3-9 uM (binary (1 = active, 0 = inactive)); higher = active
Settings in all cases: treatment time: 24 h
A549-ACTB-RAB5A = system: A549-ACTB-RAB5A
Summary of the method: (§1)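 Each of fifteen gene-edited A549, HepG2 and WPMY1 reporter lines, marked with BFP for segmentation and GFP and RFP/FusionRed, was treated in four wells at 0.3, 1, 3 or 9 µM for 24 h prior to live imaging. Normalisation of per-well live-cell features used solvent control wells. Deviation needed ≥3 of 4 wells beyond the 95th percentile of control Euclidean distances, and reproducibility needed a median replicate Pearson correlation above the 95th percentile of non-replicates. Both were required for phenotypic activity.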

A549-CANX-COX4 = system: A549-CANX-COX4
Summary of the method: as §1

A549-GM130-SQSTM1 = system: A549-GM130-SQSTM1
Summary of the method: as §1

A549-TP53BP1-CLTA = system: A549-TP53BP1-CLTA
Summary of the method: as §1

A549-TUBA1B-RELA = system: A549-TUBA1B-RELA
Summary of the method: as §1

HepG2-ACTB-RAB5A = system: HepG2-ACTB-RAB5A
Summary of the method: as §1

HepG2-CANX-COX4 = system: HepG2-CANX-COX4
Summary of the method: as §1

HepG2-GM130-SQSTM1 = system: HepG2-GM130-SQSTM1
Summary of the method: as §1

HepG2-TP53BP1-CLTA = system: HepG2-TP53BP1-CLTA
Summary of the method: as §1

HepG2-TUBA1B-RELA = system: HepG2-TUBA1B-RELA
Summary of the method: as §1

WPMY1-ACTB-RAB5A = system: WPMY1-ACTB-RAB5A
Summary of the method: as §1

WPMY1-CANX-COX4 = system: WPMY1-CANX-COX4
Summary of the method: as §1

WPMY1-GM130-SQSTM1 = system: WPMY1-GM130-SQSTM1
Summary of the method: as §1

WPMY1-TP53BP1-CLTA = system: WPMY1-TP53BP1-CLTA
Summary of the method: as §1

WPMY1-TUBA1B-RELA = system: WPMY1-TUBA1B-RELA
Summary of the method: as §1

Measured: phenotypically active

CCCCCCCCCN1C[C@H](O)[C@@H](O)[C@H](O)[C@H]1CO [N-Nonyldeoxynojirimycin]
inactive: A549-ACTB-RAB5A 0 | A549-CANX-COX4 0 | A549-GM130-SQSTM1 0 | A549-TP53BP1-CLTA 0 | A549-TUBA1B-RELA 0 | HepG2-ACTB-RAB5A 0 | HepG2-CANX-COX4 0 | HepG2-GM130-SQSTM1 0 | HepG2-TP53BP1-CLTA 0 | HepG2-TUBA1B-RELA 0 | WPMY1-ACTB-RAB5A 0 | WPMY1-CANX-COX4 0 | WPMY1-GM130-SQSTM1 0 | WPMY1-TP53BP1-CLTA 0 | WPMY1-TUBA1B-RELA 0

C[C@H](N[C@@H](CCc1ccccc1)C(=O)O)C(=O)N1CCC[C@H]1C(=O)O [enalaprilat]
inactive: A549-ACTB-RAB5A 0 | A549-CANX-COX4 0 | A549-GM130-SQSTM1 0 | A549-TP53BP1-CLTA 0 | A549-TUBA1B-RELA 0 | HepG2-ACTB-RAB5A 0 | HepG2-CANX-COX4 0 | HepG2-GM130-SQSTM1 0 | HepG2-TP53BP1-CLTA 0 | HepG2-TUBA1B-RELA 0 | WPMY1-ACTB-RAB5A 0 | WPMY1-CANX-COX4 0 | WPMY1-GM130-SQSTM1 0 | WPMY1-TP53BP1-CLTA 0 | WPMY1-TUBA1B-RELA 0

O=C(O)CCCC[C@@H]1SC[C@@H]2NC(=O)N[C@@H]21 [Biotin]
inactive: A549-ACTB-RAB5A 0 | A549-CANX-COX4 0 | A549-GM130-SQSTM1 0 | A549-TP53BP1-CLTA 0 | A549-TUBA1B-RELA 0 | HepG2-ACTB-RAB5A 0 | HepG2-CANX-COX4 0 | HepG2-GM130-SQSTM1 0 | HepG2-TP53BP1-CLTA 0 | HepG2-TUBA1B-RELA 0 | WPMY1-ACTB-RAB5A 0 | WPMY1-CANX-COX4 0 | WPMY1-GM130-SQSTM1 0 | WPMY1-TP53BP1-CLTA 0 | WPMY1-TUBA1B-RELA 0

O=C1NC(=O)/C(=C\c2cccc(C(F)(F)F)c2)S1
inactive: A549-ACTB-RAB5A 0 | A549-CANX-COX4 0 | A549-GM130-SQSTM1 0 | A549-TP53BP1-CLTA 0 | A549-TUBA1B-RELA 0 | HepG2-ACTB-RAB5A 0 | HepG2-CANX-COX4 0 | HepG2-GM130-SQSTM1 0 | HepG2-TP53BP1-CLTA 0 | HepG2-TUBA1B-RELA 0 | WPMY1-ACTB-RAB5A 0 | WPMY1-CANX-COX4 0 | WPMY1-GM130-SQSTM1 0 | WPMY1-TP53BP1-CLTA 0 | WPMY1-TUBA1B-RELA 0

COC1=C(O)C(=O)c2ccccc2C1=O [2-hydroxy-3-methoxy-naphtoquinone]
inactive: A549-ACTB-RAB5A 0 | A549-CANX-COX4 0 | A549-GM130-SQSTM1 0 | A549-TP53BP1-CLTA 0 | A549-TUBA1B-RELA 0 | HepG2-ACTB-RAB5A 0 | HepG2-CANX-COX4 0 | HepG2-GM130-SQSTM1 0 | HepG2-TP53BP1-CLTA 0 | HepG2-TUBA1B-RELA 0 | WPMY1-ACTB-RAB5A 0 | WPMY1-CANX-COX4 0 | WPMY1-GM130-SQSTM1 0 | WPMY1-TP53BP1-CLTA 0 | WPMY1-TUBA1B-RELA 0

C[N+](C)(C)CCCCCC[N+](C)(C)C [Hexamethonium bromide]
inactive: A549-ACTB-RAB5A 0 | A549-CANX-COX4 0 | A549-GM130-SQSTM1 0 | A549-TP53BP1-CLTA 0 | A549-TUBA1B-RELA 0 | HepG2-ACTB-RAB5A 0 | HepG2-CANX-COX4 0 | HepG2-GM130-SQSTM1 0 | HepG2-TP53BP1-CLTA 0 | HepG2-TUBA1B-RELA 0 | WPMY1-ACTB-RAB5A 0 | WPMY1-CANX-COX4 0 | WPMY1-GM130-SQSTM1 0 | WPMY1-TP53BP1-CLTA 0 | WPMY1-TUBA1B-RELA 0

COc1ccc([C@@H]2CNC(=O)C2)cc1OC1CCCC1 [(R)-(-)-Rolipram]
inactive: A549-ACTB-RAB5A 0 | A549-CANX-COX4 0 | A549-GM130-SQSTM1 0 | A549-TP53BP1-CLTA 0 | A549-TUBA1B-RELA 0 | HepG2-ACTB-RAB5A 0 | HepG2-CANX-COX4 0 | HepG2-GM130-SQSTM1 0 | HepG2-TP53BP1-CLTA 0 | HepG2-TUBA1B-RELA 0 | WPMY1-ACTB-RAB5A 0 | WPMY1-CANX-COX4 0 | WPMY1-GM130-SQSTM1 0 | WPMY1-TP53BP1-CLTA 0 | WPMY1-TUBA1B-RELA 0

CCc1cccc2c3c([nH]c12)C(CC)(CC(=O)O)OCC3 (stereo not given) [etodolac]
inactive: A549-ACTB-RAB5A 0 | A549-CANX-COX4 0 | A549-GM130-SQSTM1 0 | A549-TP53BP1-CLTA 0 | A549-TUBA1B-RELA 0 | HepG2-ACTB-RAB5A 0 | HepG2-CANX-COX4 0 | HepG2-GM130-SQSTM1 0 | HepG2-TP53BP1-CLTA 0 | HepG2-TUBA1B-RELA 0 | WPMY1-ACTB-RAB5A 0 | WPMY1-CANX-COX4 0 | WPMY1-GM130-SQSTM1 0 | WPMY1-TP53BP1-CLTA 0 | WPMY1-TUBA1B-RELA 0

O=C(/C=C\c1ccc(O)c(O)c1)O[C@H]1C[C@](OC(=O)/C=C/c2ccc(O)c(O)c2)(C(=O)O)C[C@H](O)[C@H]1O [Cynarin]
inactive: A549-ACTB-RAB5A 0 | A549-CANX-COX4 0 | A549-GM130-SQSTM1 0 | A549-TP53BP1-CLTA 0 | A549-TUBA1B-RELA 0 | HepG2-ACTB-RAB5A 0 | HepG2-CANX-COX4 0 | HepG2-GM130-SQSTM1 0 | HepG2-TP53BP1-CLTA 0 | HepG2-TUBA1B-RELA 0 | WPMY1-ACTB-RAB5A 0 | WPMY1-CANX-COX4 0 | WPMY1-GM130-SQSTM1 0 | WPMY1-TP53BP1-CLTA 0 | WPMY1-TUBA1B-RELA 0

CC(=O)NCCCS(=O)(=O)O [acamprosate]
inactive: A549-ACTB-RAB5A 0 | A549-CANX-COX4 0 | A549-GM130-SQSTM1 0 | A549-TP53BP1-CLTA 0 | A549-TUBA1B-RELA 0 | HepG2-ACTB-RAB5A 0 | HepG2-CANX-COX4 0 | HepG2-GM130-SQSTM1 0 | HepG2-TP53BP1-CLTA 0 | HepG2-TUBA1B-RELA 0 | WPMY1-ACTB-RAB5A 0 | WPMY1-CANX-COX4 0 | WPMY1-GM130-SQSTM1 0 | WPMY1-TP53BP1-CLTA 0 | WPMY1-TUBA1B-RELA 0

NC(=O)c1ncn([C@@H]2O[C@H](CO)[C@@H](O)[C@H]2O)c1N
inactive: A549-ACTB-RAB5A 0 | A549-CANX-COX4 0 | A549-GM130-SQSTM1 0 | A549-TP53BP1-CLTA 0 | A549-TUBA1B-RELA 0 | HepG2-ACTB-RAB5A 0 | HepG2-CANX-COX4 0 | HepG2-GM130-SQSTM1 0 | HepG2-TP53BP1-CLTA 0 | HepG2-TUBA1B-RELA 0 | WPMY1-ACTB-RAB5A 0 | WPMY1-CANX-COX4 0 | WPMY1-GM130-SQSTM1 0 | WPMY1-TP53BP1-CLTA 0 | WPMY1-TUBA1B-RELA 0

OCCN1C[C@H](O)[C@@H](O)[C@H](O)[C@H]1CO [Miglitol]
inactive: A549-ACTB-RAB5A 0 | A549-CANX-COX4 0 | A549-GM130-SQSTM1 0 | A549-TP53BP1-CLTA 0 | A549-TUBA1B-RELA 0 | HepG2-ACTB-RAB5A 0 | HepG2-CANX-COX4 0 | HepG2-GM130-SQSTM1 0 | HepG2-TP53BP1-CLTA 0 | HepG2-TUBA1B-RELA 0 | WPMY1-ACTB-RAB5A 0 | WPMY1-CANX-COX4 0 | WPMY1-GM130-SQSTM1 0 | WPMY1-TP53BP1-CLTA 0 | WPMY1-TUBA1B-RELA 0
